# Measurements from the OligoGym collection.
# Columns and labels:
# Assay in all cases: pooled miR-30 sensor sort-seq; sequence = guide strand
# Conditions in all cases: shRNA
# OSBPL3 = molecular target: OSBPL3
# OSBPL11 = molecular target: OSBPL11
# OSBPL2 = molecular target: OSBPL2
# OSR1 = molecular target: OSR1
# OTOL1 = molecular target: OTOL1
# OTOP2 = molecular target: OTOP2
# OTOP1 = molecular target: OTOP1
# OTP = molecular target: OTP
# P2RY6 = molecular target: P2RY6
# PARP11 = molecular target: PARP11
# PCSK5 = molecular target: PCSK5
# PDLIM4 = molecular target: PDLIM4
# PDP1 = molecular target: PDP1
# Note: reference of the scale not given here.
sequence,measurement,setting,value
TTCTTTACAGACATCACTGAGA,sensor-assay potency score (higher = more potent),OSBPL3,0.168
TATCTGAAGTCTGCTAACCCAG,sensor-assay potency score (higher = more potent),OSBPL11,-1.27
TTGACTTGGTCTCCTCTGCGAT,sensor-assay potency score (higher = more potent),OSBPL11,-0.7
TACATTCATATAAACAATCAGG,sensor-assay potency score (higher = more potent),OSBPL3,-0.979
TTAATTAGAATTACATCCTTGA,sensor-assay potency score (higher = more potent),OSBPL2,1.08
TTCTTTACCACTTTGGTCTTGC,sensor-assay potency score (higher = more potent),OSBPL11,0.433
TCTACTTTCATTAGAAAGCTGA,sensor-assay potency score (higher = more potent),OSBPL3,-0.307
TATATCTGTGGTCTCGCAGGTG,sensor-assay potency score (higher = more potent),OSR1,0.107
TTCAGGATGGTCCACACGCTGA,sensor-assay potency score (higher = more potent),OSBPL2,-1.77
TTCTCTCTGCTTCTCCTCCAGC,sensor-assay potency score (higher = more potent),OSBPL2,-1
TAAATCTGAATCCTAAATCTTC,sensor-assay potency score (higher = more potent),OSBPL2,-0.577
TTCTTGATGACAATCTCTCCAT,sensor-assay potency score (higher = more potent),OSBPL3,-0.313
TTTCCCACACTCTTGACACTTG,sensor-assay potency score (higher = more potent),OSR1,-0.209
TAGAATTACATCCTTGATCAGG,sensor-assay potency score (higher = more potent),OSBPL2,-0.471
TTGAAGGCGATTGGCATCGTGA,sensor-assay potency score (higher = more potent),OSBPL2,-0.348
TACATTCTGCATAAAATCCTGA,sensor-assay potency score (higher = more potent),OSBPL11,0.486
TTTGGAGTGAATATATCTGTGG,sensor-assay potency score (higher = more potent),OSR1,-0.758
TAAATCGAGTGTCAGTAGGTGG,sensor-assay potency score (higher = more potent),OSBPL3,-1.06
TTTGTTTTTGTCTTGAATGTGT,sensor-assay potency score (higher = more potent),OSBPL2,0.222
TCTAAGTCAATCATTCCCGTGA,sensor-assay potency score (higher = more potent),OSBPL2,0.725
TAGGACTTGGTGAAGTGGCGGC,sensor-assay potency score (higher = more potent),OSR1,0.00529
TTGTGCTTTACTTCAGCTGTAA,sensor-assay potency score (higher = more potent),OSBPL11,-0.271
TTGAATGTGTCCTTCCACCTTG,sensor-assay potency score (higher = more potent),OSBPL2,-0.0307
TTGGAGATAACAGAACTTCCTG,sensor-assay potency score (higher = more potent),OSBPL3,0.0622
TTCATCTCTGGAGTTTTCGGAT,sensor-assay potency score (higher = more potent),OSBPL3,-0.271
TTGCTCTCCATACACAGGCAGA,sensor-assay potency score (higher = more potent),OSBPL3,-1.4
TTTTGTCTTGAATGTGTCCTTC,sensor-assay potency score (higher = more potent),OSBPL2,0.333
TAGAAGAATCTCTTATGCCAGC,sensor-assay potency score (higher = more potent),OSBPL3,-0.865
TTCTTCTCCGGGACTTCGCTTC,sensor-assay potency score (higher = more potent),OSBPL3,0.0582
TAGGTTGTAGGACTTGGTGAAG,sensor-assay potency score (higher = more potent),OSR1,-1.09
TTAAGTCTCTTTGTTGTCCTTC,sensor-assay potency score (higher = more potent),OSBPL11,0.3
TTACACACATCTTCCTCTCTGT,sensor-assay potency score (higher = more potent),OSBPL11,0.858
TTCTTTTCTGGAGACAGCTTGG,sensor-assay potency score (higher = more potent),OSR1,-0.688
TTTTTGTCTTGAATGTGTCCTT,sensor-assay potency score (higher = more potent),OSBPL2,0.356
AATATATCTGTGGTCTCGCAGG,sensor-assay potency score (higher = more potent),OSR1,-1.37
TATACTTCATTAAATAGCCATA,sensor-assay potency score (higher = more potent),OSBPL11,-1.62
TATAGTATTGCTCGTAGCCTTT,sensor-assay potency score (higher = more potent),OSBPL3,-1.22
TTTAAAATCTCCACTGTCCCAT,sensor-assay potency score (higher = more potent),OSBPL2,-0.254
TTGCTATTGTGTTCATACCAGC,sensor-assay potency score (higher = more potent),OTOL1,-1.39
TGAACTGCTTCTTATTCTGGGC,sensor-assay potency score (higher = more potent),OTOL1,-0.752
TTCCATTCCACTGTCTCCTTTG,sensor-assay potency score (higher = more potent),OTOL1,-0.205
TTGCCAGCAGCATCATCGCAGT,sensor-assay potency score (higher = more potent),OTOP2,-1.22
AAGCAGACAATGTTGAAGCTGT,sensor-assay potency score (higher = more potent),OTOP2,0.428
TAGAAATCCACCTCCACTGTGT,sensor-assay potency score (higher = more potent),OTOP2,0.657
TCCACCTCCACTGTGTTGCTGA,sensor-assay potency score (higher = more potent),OTOP2,-0.748
TTGGTCATTATAGAGAATCTTT,sensor-assay potency score (higher = more potent),OTOL1,-0.546
AAACAATGTGATACTACCGCGC,sensor-assay potency score (higher = more potent),OTOP1,-0.348
TAGAAGAGGATCCAGAGCGTTG,sensor-assay potency score (higher = more potent),OTOP2,-1.26
TTGTCCTTTCACTCCTCCCAAA,sensor-assay potency score (higher = more potent),OTOL1,-1.46
TAGAACATGATGAGTGCCGACT,sensor-assay potency score (higher = more potent),OTOP1,-0.938
TTGGTGCACAGATTCATCCACC,sensor-assay potency score (higher = more potent),OTOP2,-1.03
TTGAACCTCGTAGATGATGAAG,sensor-assay potency score (higher = more potent),OTOP2,-1.6
AACATATCACAAATTGACCAGT,sensor-assay potency score (higher = more potent),OTP,-0.538
TTGAACTGCATCTTCTGGTGCT,sensor-assay potency score (higher = more potent),OTOP1,0.911
TTCTCTGGACTTGAACTGCTTC,sensor-assay potency score (higher = more potent),OTOL1,-0.336
TCGATGATAAACATGTTCTGGA,sensor-assay potency score (higher = more potent),OTOP2,0.252
TAGAGCAGTTAAACTTCCCAGT,sensor-assay potency score (higher = more potent),OTOL1,-0.7
TTGCAGACTGTGACCACCCGAA,sensor-assay potency score (higher = more potent),OTOP1,0.116
TGATACTCTATGTTGAAGGGGT,sensor-assay potency score (higher = more potent),OTOP1,0.574
ATCCACAGAATGACATTGCAGA,sensor-assay potency score (higher = more potent),OTOP2,-0.488
TTTGGTAATTGGTTCTGCCATT,sensor-assay potency score (higher = more potent),OTOL1,-0.925
TTGTAGGACTTGGTGAAGTGGC,sensor-assay potency score (higher = more potent),OSR1,-0.656
AAAACTGTTGTTATGTTCCCAA,sensor-assay potency score (higher = more potent),OTOP1,-0.801
TAGGAAAAAACATATGTCCCAG,sensor-assay potency score (higher = more potent),OTOL1,-0.389
TCTTTTGACACCTCAAGCCAGA,sensor-assay potency score (higher = more potent),OTOL1,-0.531
TAGATGACCAGGGCCTGCCTGG,sensor-assay potency score (higher = more potent),OTOP2,-1.42
TTGCAGAGGAACAAGAAGGCTG,sensor-assay potency score (higher = more potent),OTOP1,-0.195
TTCCTCAGGACTTTTCTCTTGG,sensor-assay potency score (higher = more potent),OTOP1,0.566
TTGGTGCTTTGACTCATTGAGG,sensor-assay potency score (higher = more potent),OTOP1,-1.32
TTGAGCGCTGGAACGCTGCCTC,sensor-assay potency score (higher = more potent),OSR1,-0.183
TTGAGTTGGTGCTTTGACTCAT,sensor-assay potency score (higher = more potent),OTOP1,0.454
TTTCTCTGGACTTGAACTGCTT,sensor-assay potency score (higher = more potent),OTOL1,-0.0808
TTCCACATGACATACAGCATGG,sensor-assay potency score (higher = more potent),OTOP2,-1.01
TCGTCTATCCTGTAAATCCGGA,sensor-assay potency score (higher = more potent),OTOP1,-0.834
TTGAACTGCTTCTTATTCTGGG,sensor-assay potency score (higher = more potent),OTOL1,0.431
ATATCTGTGGTCTCGCAGGTGG,sensor-assay potency score (higher = more potent),OSR1,-0.964
TTGGTGGTGAGTGTGAACATGA,sensor-assay potency score (higher = more potent),OTOP2,-0.459
AAGCACAGCAGGTCGCTCTTGC,sensor-assay potency score (higher = more potent),OTOP1,0.0599
TAGCGCTGGAAGCTGATGCAGG,sensor-assay potency score (higher = more potent),P2RY6,-0.775
TTTCTGTAGGAGCTCATGTGGT,sensor-assay potency score (higher = more potent),P2RY6,-1.02
TTTTTTTCTTGAGCTGAGCCTT,sensor-assay potency score (higher = more potent),PARP11,-0.839
ATAGCTGATACTACAGCTCTGC,sensor-assay potency score (higher = more potent),PCSK5,-0.314
TACACCGCCACCACGTCGTAGC,sensor-assay potency score (higher = more potent),PDLIM4,-0.286
TTGTCATTCAACTGGTCTGGGC,sensor-assay potency score (higher = more potent),PDP1,-1.11
